In the supplement of paper PMC6555819 one finds PBM binding z-score data, which are given here for 7 sequences.

Common to all, as to assay: PBM binding z-score (relative to random genomic background probes); higher = stronger binding; sequences stand for … in GC…GCGATTGACAGCGTAGAATGAAGG
The test system of assay [1] is RARb homodimer (NR concentration 270 nM). Summed up:
(§1)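 Ligand-free nuclear receptor dimers were bound for 1 h to custom Agilent 4×180K protein-binding microarrays. Detection used antibodies against each partner (one per run). Binding z-scores rest on regression-normalized fluorescence, with random background probes as the reference.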

In assay [2] the test system is RARg:RXRa (NR concentration 270 nM, RXRa partner concentration 90 nM). An outline of the steps: as §1
The subject of assay [3] is RARg homodimer (NR concentration 270 nM). Summed up:
as §1

Assay [4] has as its system RXRa DBDmut IVT, anti-RXR (DBD mutation: RXRa K156A/R161A, NR concentration 90 nM). An outline of the steps:
as §1

In assay [5] the test system is RXRa homodimer (NR concentration 180 nM). An outline of the steps: as §1
Assay [6] deals with THRa:RXRa (NR concentration 90 nM, RXRa partner concentration 90 nM). Summed up:
as §1

Assay [7] has as its system THRa homodimer (NR concentration 90 nM). An outline of the steps:
as §1

The subject of assay [8] is VDR homodimer (NR concentration 270 nM). Summed up: as §1

Regarding CCAGACAGGTGAGAAGGTAACACAGCCTCGATTA, the PBM binding z-score was 1.03 in assay [1]; 0.858 in assay [2]; 0.833 in assay [3]; 0.148 in assay [4]; 0.73 in assay [5]; 0.62 in assay [6]. The PBM binding z-score in assay [7] came to 0.195; in assay [8], 0.124.
ATCTCGAGGTAAAGATAGTTCAGTGAATGCAAAT: the PBM binding z-score in assay [1] was 0.904; in assay [2], 0.819; in assay [3], 0.829; in assay [4], -0.272; in assay [5] it was 0.518; in assay [6], 1.5. For the same sequence, the values for the PBM binding z-score in assay [7] and in assay [8] were -0.16 and 0.272, respectively.
Turning to GCTTACGGGTCAAAGGTTAGAGCATGAATAGAAT, the PBM binding z-score worked out at 3.1 in assay [1]; 6.33 in assay [2]; 4.54 in assay [3]; 2.02 in assay [4]; 8.91 in assay [5]; 3.6 in assay [6]. In addition, the results for the PBM binding z-score in assay [7] and in assay [8] were -0.338 and 0.946, respectively.
With TCTTGTAGATCAAAAGAGGTTAAGAAAGTGCGCT, the PBM binding z-score in assay [1] stood at 0.976; in assay [2], 0.867; in assay [3], 0.449; in assay [4], 0.343; in assay [5], 1.35; in assay [6], 2.6. Further, the PBM binding z-score in assay [7] is -0.614; in assay [8] it was 0.274.
With ATATGTAGGTTAGCTGGGGTCAATCAGACTAGGC, the PBM binding z-score amounted to 3.82 in assay [1]; 4.3 in assay [2]; 3.37 in assay [3]; 1.26 in assay [4]; 5.42 in assay [5]; 5.12 in assay [6]. Moreover, the PBM binding z-score in assay [7] was found to be 2.82; in assay [8], 3.44.
Regarding AGAACGAGGGCACGCTGAGTTGATAGCAGAGTAG, the PBM binding z-score was determined as 1.21 in assay [1]; 2.08 in assay [2]; 2.42 in assay [3]; 1.95 in assay [4]; 1.36 in assay [5]; 1.83 in assay [6]. The PBM binding z-score in assay [7] was -0.0157; in assay [8] it was 1.98.
With ACCGACAGGTGATGAAGGTAACTCAGGCTATCAT, the PBM binding z-score in assay [1] is 0.0533; in assay [2], 0.16; in assay [3], 0.23; in assay [4], -0.271; in assay [5] it was 0.299; in assay [6], 0.649. For the same sequence, the PBM binding z-score in assay [7] is -0.149; in assay [8], -0.217.
